Results taken from PubChem BioAssay (EPA / NIEHS).
Inconclusive results are not listed. Calls of active or inactive are those of the source. Rule for the calls: active = hit-call score of the fitted dose curve at least 0.9, where 1 is the maximum; inconclusive = response in the unintended direction; inactive = score below 0.9.

Assays:
[1] = molecular target: Neuropeptide Y receptor type 2 (Homo sapiens) (UniProt P49146); assay: NVS_GPCR_hNPY2: NovaScreen (NVS) G Protein-Coupled Receptor Assay for human Neuropeptide Receptor Y2 (NPY2) (AID 2283277)
Neuropeptide Y receptor type 2 (Homo sapiens), sequence (P49146 whole entry, looked up): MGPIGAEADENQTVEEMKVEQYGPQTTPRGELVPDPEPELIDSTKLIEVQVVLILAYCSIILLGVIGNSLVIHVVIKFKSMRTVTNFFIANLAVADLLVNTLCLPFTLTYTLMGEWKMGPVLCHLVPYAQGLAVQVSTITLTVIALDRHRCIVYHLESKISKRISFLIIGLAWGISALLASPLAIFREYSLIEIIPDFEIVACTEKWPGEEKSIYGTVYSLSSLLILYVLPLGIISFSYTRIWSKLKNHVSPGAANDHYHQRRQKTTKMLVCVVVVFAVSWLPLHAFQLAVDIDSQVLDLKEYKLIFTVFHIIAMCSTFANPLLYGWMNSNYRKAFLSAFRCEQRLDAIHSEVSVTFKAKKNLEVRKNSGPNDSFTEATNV
Method in brief: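 Radioligand binding on membranes extracted from SK-N-MC cells, cell-free, read 1 h after dosing by filter-based scintillation counting. Loss of signal vs DMSO. Primary screen in duplicate at 25 uM; actives followed up in concentration-response up to 50 uM.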

[2] = molecular target: human Opioid Receptor Delta 1 (Opiate D1), OPRD1 (gene 4985) (UniProt P41143); assay: NVS_GPCR_hOpiate_D1: NovaScreen (NVS) G Protein-Coupled Receptor Assay for human Opioid Receptor Delta 1 (Opiate D1) (AID 2283280)
human Opioid Receptor Delta 1 (Opiate D1), OPRD1 (gene 4985), sequence (P41143 whole entry, looked up): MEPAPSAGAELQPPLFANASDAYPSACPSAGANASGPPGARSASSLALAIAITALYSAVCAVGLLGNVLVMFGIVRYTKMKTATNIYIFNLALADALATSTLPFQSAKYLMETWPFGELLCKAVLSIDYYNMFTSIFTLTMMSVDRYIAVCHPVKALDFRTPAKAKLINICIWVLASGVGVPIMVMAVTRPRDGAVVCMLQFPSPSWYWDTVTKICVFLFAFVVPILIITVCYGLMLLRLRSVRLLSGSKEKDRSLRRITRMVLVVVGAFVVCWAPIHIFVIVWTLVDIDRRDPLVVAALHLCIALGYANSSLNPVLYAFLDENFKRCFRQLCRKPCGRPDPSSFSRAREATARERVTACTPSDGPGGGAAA
Method in brief: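 Radioligand displacement on membranes from CHO cells expressing the receptor, read by filter scintillation counting 1 h after dosing. Duplicate single-point screen at 25 uM, then concentration series for actives; loss of signal versus DMSO.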

[3] = molecular target: human Purinergic Receptor P2Y, P2RY1 (gene 5028) (UniProt P47900); assay: NVS_GPCR_hPY2: NovaScreen (NVS) G Protein-Coupled Receptor Assay for human Purinergic Receptor P2Y (AID 2283281)
human Purinergic Receptor P2Y, P2RY1 (gene 5028), sequence (P47900 whole entry, looked up): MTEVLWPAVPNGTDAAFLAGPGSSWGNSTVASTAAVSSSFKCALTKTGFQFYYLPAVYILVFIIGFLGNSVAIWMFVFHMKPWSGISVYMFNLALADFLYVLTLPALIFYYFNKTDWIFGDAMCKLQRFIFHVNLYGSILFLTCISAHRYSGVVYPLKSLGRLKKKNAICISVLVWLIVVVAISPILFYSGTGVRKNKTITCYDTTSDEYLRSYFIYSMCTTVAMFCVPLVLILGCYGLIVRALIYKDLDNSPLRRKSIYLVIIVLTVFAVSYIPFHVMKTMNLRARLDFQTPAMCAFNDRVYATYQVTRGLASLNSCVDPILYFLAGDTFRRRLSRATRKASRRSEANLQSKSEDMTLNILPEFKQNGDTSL
Method in brief: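 Cell-free radioligand binding using U937-derived protein, 1 h after dosing, filter-based scintillation counting. Screened in duplicate at 25 uM; actives rerun as concentration-response up to 50 uM; loss of signal versus DMSO.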

[4] = molecular target: human Thromboxane A2 Receptor (TXA2), TBXA2R (gene 6915) (UniProt P21731); assay: NVS_GPCR_hTXA2: NovaScreen (NVS) G Protein-Coupled Receptor Assay for human Thromboxane A2 Receptor (TXA2) (AID 2283282);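 note: actives reduce bound radioligand signal relative to DMSO baseline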
human Thromboxane A2 Receptor (TXA2), TBXA2R (gene 6915), sequence (P21731 whole entry, looked up): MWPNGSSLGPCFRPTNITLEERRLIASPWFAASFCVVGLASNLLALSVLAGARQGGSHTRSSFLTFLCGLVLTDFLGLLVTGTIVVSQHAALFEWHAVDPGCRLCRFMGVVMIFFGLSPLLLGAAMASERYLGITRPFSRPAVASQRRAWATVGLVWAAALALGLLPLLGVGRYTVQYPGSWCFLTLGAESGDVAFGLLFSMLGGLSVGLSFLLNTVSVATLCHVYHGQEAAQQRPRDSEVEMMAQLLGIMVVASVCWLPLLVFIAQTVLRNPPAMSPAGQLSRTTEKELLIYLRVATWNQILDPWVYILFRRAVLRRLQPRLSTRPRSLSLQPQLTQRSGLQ
Method in brief: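 Cell-free radioligand binding with human platelet-derived receptor; 1 h after dosing, filter-based scintillation counting, loss of signal vs DMSO. Primary screen in duplicate at 25 uM.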

[5] = molecular target: human Opioid Receptor Mu (Opiate Mu), OPRM1 (gene 4988) (UniProt P35372); assay: NVS_GPCR_hOpiate_mu: NovaScreen (NVS) G Protein-Coupled Receptor Assay for human Opioid Receptor Mu (Opiate Mu) (AID 2283290);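 note: hits lower bound tracer signal versus DMSO meaning displacement of the ligand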
human Opioid Receptor Mu (Opiate Mu), OPRM1 (gene 4988), sequence (P35372 whole entry, looked up): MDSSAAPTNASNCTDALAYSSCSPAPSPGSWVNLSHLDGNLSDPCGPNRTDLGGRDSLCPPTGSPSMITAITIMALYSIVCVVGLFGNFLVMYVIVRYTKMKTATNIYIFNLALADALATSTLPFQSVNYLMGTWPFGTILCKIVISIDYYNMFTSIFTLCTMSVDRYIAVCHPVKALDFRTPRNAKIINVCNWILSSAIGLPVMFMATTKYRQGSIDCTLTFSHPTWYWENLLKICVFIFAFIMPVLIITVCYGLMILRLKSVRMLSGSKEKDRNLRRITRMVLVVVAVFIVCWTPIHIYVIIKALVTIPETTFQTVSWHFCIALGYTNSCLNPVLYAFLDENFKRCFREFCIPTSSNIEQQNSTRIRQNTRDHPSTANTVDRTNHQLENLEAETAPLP
Method in brief: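 Primary screen in duplicate at 25 uM, with actives followed in concentration series. CHO-derived receptor membranes, cell-free; bound radioligand read by scintillation counting after filtration at 2.5 h, decrease scored against DMSO.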

[6] = tested on: rat Adrenergic, Alpha 1B Receptor (Adra1B), gene 24173; assay: NVS_GPCR_rAdra1B: NovaScreen (NVS) G Protein-Coupled Receptor Assay for rat Adrenergic, Alpha 1B Receptor (Adra1B) (AID 2283297)
Method in brief: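 Rat liver membranes, radioligand displacement with filter-based scintillation detection, 1 h incubation. Primary screen in duplicate at 25 uM; actives retested in concentration series; activity relative to DMSO.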

[7] = molecular target: rat Serotonin, 5-Hydroxytryptamine Receptor (5HT), Non-Selective Binding, Htr1a (gene 24473) (UniProt P19327); assay: NVS_GPCR_r5HT_NonSelective: NovaScreen (NVS) G Protein-Coupled Receptor Assay for rat Serotonin, 5-Hydroxytryptamine Receptor (5HT), Non-Selective Binding (AID 2283295)
rat Serotonin, 5-Hydroxytryptamine Receptor (5HT), Non-Selective Binding, Htr1a (gene 24473), sequence (P19327 whole entry, looked up): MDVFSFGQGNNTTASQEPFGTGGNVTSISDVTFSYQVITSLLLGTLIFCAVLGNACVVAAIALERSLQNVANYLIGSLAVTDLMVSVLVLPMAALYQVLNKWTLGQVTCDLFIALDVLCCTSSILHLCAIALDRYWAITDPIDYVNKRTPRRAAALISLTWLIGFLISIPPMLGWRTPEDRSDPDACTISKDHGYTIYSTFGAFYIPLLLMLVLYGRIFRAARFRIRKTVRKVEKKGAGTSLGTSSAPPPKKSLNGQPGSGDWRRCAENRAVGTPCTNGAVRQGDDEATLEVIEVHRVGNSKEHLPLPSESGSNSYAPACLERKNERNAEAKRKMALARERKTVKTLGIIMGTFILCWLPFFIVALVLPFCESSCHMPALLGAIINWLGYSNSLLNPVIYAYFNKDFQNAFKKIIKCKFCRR
Method in brief: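 Radioligand displacement on rat cortical membranes, 1 h incubation, filter-based scintillation counting. Primary duplicates at 25 uM, actives retested in concentration series; loss of signal fitted against DMSO as baseline.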

[8] = molecular target: human Neurokinin, NK2 Receptor, TACR2 (gene 6865) (UniProt P21452); assay: NVS_GPCR_hNK2: NovaScreen (NVS) G Protein-Coupled Receptor Assay for human Neurokinin, NK2 Receptor (AID 2283278);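 note: actives reduce bound radioligand signal relative to DMSO baseline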
human Neurokinin, NK2 Receptor, TACR2 (gene 6865), sequence (P21452 whole entry, looked up): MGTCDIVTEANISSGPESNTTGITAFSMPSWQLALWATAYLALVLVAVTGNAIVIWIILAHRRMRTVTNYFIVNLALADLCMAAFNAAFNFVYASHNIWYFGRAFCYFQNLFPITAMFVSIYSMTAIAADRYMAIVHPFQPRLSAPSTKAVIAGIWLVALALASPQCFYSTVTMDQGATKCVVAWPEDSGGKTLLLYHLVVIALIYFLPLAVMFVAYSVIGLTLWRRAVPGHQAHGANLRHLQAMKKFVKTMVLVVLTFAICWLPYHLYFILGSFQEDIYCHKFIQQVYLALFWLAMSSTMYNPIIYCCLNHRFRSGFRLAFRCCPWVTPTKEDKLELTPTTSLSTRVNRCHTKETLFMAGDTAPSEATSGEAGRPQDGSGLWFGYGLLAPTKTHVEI
Method in brief: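 Cell-free radioligand binding using receptor protein extracted from CHO cells; readings taken 4 hours after chemical dosing by filter-based scintillation counting. Primary screen ran single concentration (25 uM) in duplicate; actives followed up in concentration series, loss-of-signal versus DMSO baseline.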

[9] = molecular target: human Orphanin, Opioid Related Nociceptin Receptor 1 (ORL1), OPRL1 (gene 4987) (UniProt P41146); assay: NVS_GPCR_hORL1: NovaScreen (NVS) G Protein-Coupled Receptor Assay for human Orphanin, Opioid Related Nociceptin Receptor 1 (ORL1) (AID 2283283)
human Orphanin, Opioid Related Nociceptin Receptor 1 (ORL1), OPRL1 (gene 4987), sequence (P41146 whole entry, looked up): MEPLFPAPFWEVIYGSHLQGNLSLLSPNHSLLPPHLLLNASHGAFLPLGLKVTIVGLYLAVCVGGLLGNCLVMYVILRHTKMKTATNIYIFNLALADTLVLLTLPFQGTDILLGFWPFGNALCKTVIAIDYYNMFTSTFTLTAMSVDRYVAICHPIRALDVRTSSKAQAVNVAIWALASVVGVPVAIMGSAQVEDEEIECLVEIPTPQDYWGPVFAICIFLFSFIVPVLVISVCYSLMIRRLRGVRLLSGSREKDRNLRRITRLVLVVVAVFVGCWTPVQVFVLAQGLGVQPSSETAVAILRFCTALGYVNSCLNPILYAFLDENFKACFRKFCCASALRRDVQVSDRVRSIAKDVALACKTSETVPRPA
Method in brief: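 Filter-based radioligand displacement with receptor extracted from HEK293 cells, read 1 hour after dosing by scintillation counting. Duplicate single-point screen at 25 uM; qualifying chemicals then run in concentration-response to 50 uM, analysed relative to DMSO.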

[10] = molecular target: rat Adrenergic Receptor, Beta (Adrb), Non-selective Binding, Adrb1 (gene 24925) (UniProt P18090); assay: NVS_GPCR_rAdrb_NonSelective: NovaScreen (NVS) G Protein-Coupled Receptor Assay for rat Adrenergic Receptor, Beta (Adrb), Non-selective Binding (AID 2283298)
rat Adrenergic Receptor, Beta (Adrb), Non-selective Binding, Adrb1 (gene 24925), sequence (P18090 whole entry, looked up): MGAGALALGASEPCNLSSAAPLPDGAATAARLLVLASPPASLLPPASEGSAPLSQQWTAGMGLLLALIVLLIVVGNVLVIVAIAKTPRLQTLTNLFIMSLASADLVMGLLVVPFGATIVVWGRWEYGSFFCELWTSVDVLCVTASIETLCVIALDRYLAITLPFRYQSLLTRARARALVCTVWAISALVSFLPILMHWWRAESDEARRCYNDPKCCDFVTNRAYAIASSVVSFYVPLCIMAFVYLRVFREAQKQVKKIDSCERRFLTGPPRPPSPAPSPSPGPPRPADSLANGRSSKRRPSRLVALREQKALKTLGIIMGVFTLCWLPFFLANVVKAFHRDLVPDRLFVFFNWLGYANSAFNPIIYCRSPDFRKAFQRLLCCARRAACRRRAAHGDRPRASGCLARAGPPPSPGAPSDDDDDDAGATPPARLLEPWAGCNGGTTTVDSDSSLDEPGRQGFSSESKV
Method in brief: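 Non-selective beta-adrenergic radioligand binding in rat cortical membranes, 1 h incubation, filter-based scintillation read-out. Primary screen 25 uM in duplicate; hits retested in concentration-response up to 50 uM, DMSO baseline.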

[11] = molecular target: human Neuropeptide Receptor Y1 (NPY1), NPY1R (gene 4886) (UniProt P25929); assay: NVS_GPCR_hNPY1: NovaScreen (NVS) G Protein-Coupled Receptor Assay for human Neuropeptide Receptor Y1 (NPY1) (AID 2283276)
Method in brief: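 Cell-free radioligand binding using receptor extracted from SK-N-MC cells, 1 h incubation, filter-based scintillation counting. Primary screen single concentration 25 uM in duplicate; actives followed in concentration series. Loss of bound signal scored versus DMSO.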

[12] = molecular target: rat Serotonin, 5-Hydroxytryptamine Receptor 1 (5HT1), Non-Selective Binding, Htr1a (gene 24473) (UniProt P19327); assay: NVS_GPCR_r5HT1_NonSelective: NovaScreen (NVS) G Protein-Coupled Receptor Assay for rat Serotonin, 5-Hydroxytryptamine Receptor 1 (5HT1), Non-Selective Binding (AID 2283286)
rat Serotonin, 5-Hydroxytryptamine Receptor 1 (5HT1), Non-Selective Binding, Htr1a (gene 24473), sequence (P19327 whole entry, looked up): as the sequence (P19327 whole entry, looked up) above
Method in brief: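 Rat cortical membranes, radioligand displacement, 1 h incubation, read by filter scintillation. Primary screen in duplicate at 25 uM. Hits (e.g. ≥30% inhibition) went to concentration-response up to 50 uM, fitted as loss of binding versus DMSO.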

[13] = tested on: 5-hydroxytryptamine receptor 2C (pig); assay: NVS_GPCR_p5HT2C: NovaScreen (NVS) G Protein-Coupled Receptor Assay for pig Serotonin, 5-Hydroxytryptamine Receptor 2C (5HT2C) (AID 2283288)
Method in brief: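 Pig choroid plexus membranes; radioligand competitive binding, filter-based scintillation counting, read 1 h after dosing. Primary screen in duplicate at 25 uM; actives then run as concentration series; loss of signal versus DMSO baseline.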

[14] = molecular target: rat Adrenergic, Alpha 1A Receptor (Adra1A), Adra1a (gene 29412) (UniProt P43140); assay: NVS_GPCR_rAdra1A: NovaScreen (NVS) G Protein-Coupled Receptor Assay for rat Adrenergic, Alpha 1A Receptor (Adra1A) (AID 2283296)
rat Adrenergic, Alpha 1A Receptor (Adra1A), Adra1a (gene 29412), sequence (P43140 whole entry, looked up): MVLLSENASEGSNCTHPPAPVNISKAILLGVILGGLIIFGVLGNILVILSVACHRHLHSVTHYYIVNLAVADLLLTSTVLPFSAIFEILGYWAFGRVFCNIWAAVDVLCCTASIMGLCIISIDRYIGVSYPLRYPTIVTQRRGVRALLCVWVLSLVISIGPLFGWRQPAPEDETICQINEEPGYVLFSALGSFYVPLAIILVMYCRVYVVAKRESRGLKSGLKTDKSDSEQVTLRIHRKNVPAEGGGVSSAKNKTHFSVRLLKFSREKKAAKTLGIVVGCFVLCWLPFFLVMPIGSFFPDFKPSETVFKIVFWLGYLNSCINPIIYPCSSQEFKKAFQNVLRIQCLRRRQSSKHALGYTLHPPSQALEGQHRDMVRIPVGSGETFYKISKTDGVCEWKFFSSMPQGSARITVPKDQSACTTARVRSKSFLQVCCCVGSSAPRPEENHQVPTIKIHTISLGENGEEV
Method in brief: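 Rat cortical membranes pretreated with chlorethyl clonidine; competitive radioligand displacement, 1 h. Filter-based scintillation counting. Primary screen in duplicate at 25 uM, actives followed in concentration series.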

[15] = tested on: rabbit Platelet Activating Factor Receptor (PAF), gene 100354046; assay: NVS_GPCR_rabPAF: NovaScreen (NVS) G Protein-Coupled Receptor Assay for rabbit Platelet Activating Factor Receptor (PAF) (AID 2283287)
Method in brief: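 Rabbit platelet membrane preparation; radioligand displacement read by filter-based scintillation counting 1 h after dosing, loss of signal versus DMSO. Primary screen in duplicate at 25 uM, actives followed up in concentration series.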

[16] = molecular target: rat Adrenergic, Alpha 1, Non-selective Receptor (Adra1), Adra1a (gene 29412) (UniProt P43140); assay: NVS_GPCR_rAdra1_NonSelective: NovaScreen (NVS) G Protein-Coupled Receptor Assay for rat Adrenergic, Alpha 1, Non-selective Receptor (Adra1) (AID 2283289)
rat Adrenergic, Alpha 1, Non-selective Receptor (Adra1), Adra1a (gene 29412), sequence (P43140 whole entry, looked up): as above
Method in brief: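 Rat forebrain membranes; radioligand displacement read by filter-based scintillation counting 1 h after dosing. Primary screen in duplicate at 25 uM; hits (e.g. ≥30% inhibition) rerun as concentration–response to 50 uM max. Fitted versus DMSO.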

[17] = molecular target: mouse Cholecystokinin, CCK1 Receptor (CCKA), Cckar (gene 12425) (UniProt O08786); assay: NVS_GPCR_mCCKAPeripheral: NovaScreen (NVS) G Protein-Coupled Receptor Assay for mouse Cholecystokinin, CCK1 Receptor (CCKA) (AID 2283285)
Method in brief: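 Radioligand competitive displacement on mouse pancreatic membranes, 2 h incubation; filter-based scintillation counting, loss of signal versus DMSO. Single-concentration screen at 25 uM in duplicate, actives retested in concentration-response up to 50 uM.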

How did the outcome [1] turn out when `CCCCCCCCCCCCCCCCOS(=O)(=O)O` was run?
Its outcome is “inactive”.

What about the AC50 [2] of the same compound?
The AC50 was 3.9 µM (active).

What about the AC50 [3] of the same compound?
The AC50 was 5.47 µM (active).

And the AC50 [4]?
The AC50 was 12.5 µM (active).

And the AC50 [5]?
Its AC50 is 4.11 µM (active).

What about the AC50 [6] of the same compound?
Its AC50 is 12.5 µM (active).

`Cc1ncc([C@@H](CCCCCCc2ccc3c(n2)NCCC3)CC(=O)O)cn1` was tested. Which outcome [2] did it give?
The outcome was “inactive”.

What about the outcome [7] of the same compound?
The outcome was “inactive”.

`NNC(=O)c1ccncc1` was tested. Which AC50 [8] did it give?
Its AC50 is 2.18 µM (active).

For `OCc1c[nH]c2ccccc12`, which AC50 [8] is on record?
Its AC50 is 19.7 µM (active).

And the outcome [4]?
The outcome was “inactive”.

How did the outcome [1] turn out when `CCCCCCCC/C=C\CCCCCCCC(=O)OC[C@@H](O)[C@H]1OC[C@H](O)[C@H]1O` was run?
Its outcome is “inactive”.

What about the AC50 [4] of the same compound?
The AC50 was 25 µM (active).

And the outcome [5]?
Its outcome is “inactive”.

Which results are given for `OCCOCCOCCO`?
outcome [9]: inactive; outcome [10]: inactive

With `CCn1nc(C)c2c1C(=O)NCC(c1ccc(O)cc1)=N2` as the compound, how does the outcome [11] read?
The outcome was “inactive”.

What about the outcome [8] of the same compound?
Its outcome is “inactive”.

What about the AC50 [4] of the same compound?
The AC50 was 14.4 µM (active).

And the outcome [12]?
The outcome was “inactive”.

What about the outcome [13] of the same compound?
Its outcome is “inactive”.

And the outcome [5]?
Its outcome is “inactive”.

What about the outcome [7] of the same compound?
The outcome was “inactive”.

And the outcome [14]?
The outcome was “inactive”.

And the outcome [10]?
The outcome was “inactive”.

For `O=C(O)[C@H](O)[C@@H](O)C(=O)O`, which outcome [5] is on record?
The outcome was “inactive”.

`c1ccc2cc3ccccc3cc2c1` was tested. Which outcome [5] did it give?
Its outcome is “inactive”.

Which outcome [4] does the source give for `CC[C@H](C)C(=O)O[C@H]1C[C@H](O)C=C2C=C[C@H](C)[C@H](CC[C@@H](O)C[C@@H](O)CC(=O)O)[C@H]21` here?
The outcome was “inactive”.

With `Cc1nccn1-c1ccc(Sc2cccc(C3(C(N)=O)CCOCC3)c2)cc1` as the compound, how does the AC50 [15] read?
Its AC50 is 15.8 µM (active).

Which outcome [13] does the source give for `COCc1nnc(-c2ccc[n+]([O-])c2)n1-c1c(Cl)c(Cl)cc2[nH]c(=O)c(=O)[nH]c12` here?
The outcome was “inactive”.

With `COc1cc(C(C)C)c2c(c1)S(=O)(=O)N(COc1cc(=O)n3cccc(OCCN4CCCCC4)c3n1)C2=O` as the compound, how does the AC50 [1] read?
Its AC50 is 0.84 µM (active).

What about the AC50 [16] of the same compound?
The AC50 was 3.1 µM (active).

What about the outcome [5] of the same compound?
The outcome was “inactive”.

What about the outcome [14] of the same compound?
Its outcome is “inactive”.

What about the AC50 [6] of the same compound?
Its AC50 is 3.17 µM (active).

Which AC50 [15] does the source give for `CCCOc1ccc(S(=O)(=O)N2CCN(CC)CC2)cc1-c1nc2c(CC)n(Cc3ccccn3)nc2c(=O)[nH]1` here?
Its AC50 is 6.42 µM (active).

And the AC50 [16]?
Its AC50 is 0.402 µM (active).

What does the source list for `O=S(=O)(O)c1ccc(N=Nc2c(O)ccc3cc(S(=O)(=O)O)ccc23)cc1`?
AC50 [12]: 12.4 µM (active); outcome [16]: inactive

With `CC(C)C(=O)Nc1ccc([N+](=O)[O-])c(C(F)(F)F)c1` as the compound, how does the AC50 [4] read?
The AC50 was 4.96 µM (active).

What about the outcome [17] of the same compound?
Its outcome is “inactive”.

And the outcome [13]?
Its outcome is “inactive”.

`O=c1[nH]cnc2c1ncn2[C@H]1CC[C@@H](CO)O1` was tested. Which outcome [7] did it give?
Its outcome is “inactive”.
